Screening results as filed in PubChem BioAssay.
Only some compounds are listed: those with a hit (about 12% of all), similar ones and a draw of the others.
Ins promoter up = MIN6 insulin promoter up-regulation; hit rate 0.3% among 190,000; z-score at 5 µM; MIN6 insulin promoter-GFP reporter, high-content imaging; hits give high values;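 active means z-score above 3 at 5 µM with at least 500 cells counted in the well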
KCC2 mod = modulates chloride dependent transport by human KCC2; AID 1456; KCC2 cells, thallium flux FluoZin-2 fluorescence; hit rate 2.2% among 190,000; Q9H2X9; B-score of Tl+ flux slope (higher = more flux/activation; lower = inhibition) at 10 µM;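 active means thallium flux slope and its plate-corrected score both differing from the plate sample mean at a set confidence after two filtering rounds, in either direction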;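 further: slope of fluorescence scaled to starting intensity during 10 to 20 s after thallium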
INS promoter inh = TRM-6 insulin promoter activity inhibition; TRM-6 cells (human fetal islet line), insulin promoter-eGFP reporter, imaging; reporter expression induced with tamoxifen; inhibition, % at 2 µM; hit rate 0.9% among 130,000; AID 1273;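 active means inhibition above the mean plus 3 SD, with well images judged a real hit on visual review, cut at about 60% in these data, passing the limit was not always enough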
ROMK mod = modulates human ROMK potassium channel activity. P48048. Tet-inducible ROMK, thallium flux fluorescence; actives lie on both sides. B-score at 10 µM. hit rate 2% among 130,000;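 active means signal ratio slope over the read window, or its plate-corrected B-score, at least 3 SD from the plate mean, either direction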;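 further: B-score of the F/F0 ratio slope over 7 to 12 s after thallium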
Target sequence (P48048 whole entry, looked up): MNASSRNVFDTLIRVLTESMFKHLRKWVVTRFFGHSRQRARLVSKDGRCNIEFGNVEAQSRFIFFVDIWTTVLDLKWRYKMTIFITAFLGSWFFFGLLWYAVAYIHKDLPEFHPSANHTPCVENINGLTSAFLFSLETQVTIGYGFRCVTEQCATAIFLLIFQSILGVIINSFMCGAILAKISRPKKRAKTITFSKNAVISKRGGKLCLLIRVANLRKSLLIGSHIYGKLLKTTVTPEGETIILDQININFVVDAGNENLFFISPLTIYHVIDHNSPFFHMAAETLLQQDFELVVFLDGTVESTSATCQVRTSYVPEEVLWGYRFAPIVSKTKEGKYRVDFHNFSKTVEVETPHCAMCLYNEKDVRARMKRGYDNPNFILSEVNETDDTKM
WT yeast gro inh = growth inhibition of WT yeast, mitochondrial fusion screen; inhibition, % at 10 µM; AID 1362; hit rate 2.1% among 190,000; mitochondrial fusion phenotypic screen, WT strain; in the data active means inhibition above about 58%; tested in S. cerevisiae
Lmaj promast = Leishmania major promastigote growth inhibition; Leishmania major promastigotes, resazurin fluorescence viability; inhibition, % at 10 µM; hit rate 9% among 200,000; AID 1063; in the data active means inhibition above about 50%;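 further: promastigotes grown with compound for 44 hours at 28 °C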
* marks the source's active call; other numbers are inactive results; . = no result given.

SMILES	Ins promoter up	KCC2 mod	INS promoter inh	ROMK mod	WT yeast gro inh	Lmaj promast
CCOC(=O)c1ccc(NC(=O)CSc2ccc(-c3ccncc3)nn2)cc1	-1.4	-1.2	-8	0.59	6	75*
COc1cccc(NS(=O)(=O)c2nc3nc(C)cc(C)n3n2)c1	-0.08	.	.	.	14	-4
O=C1CCC([N+](=O)[O-])C(c2ccc(Cl)c([N+](=O)[O-])c2)N1 (centres undefined)	.	-0.38	12	0.12	-9	6
COCCN1CC(O)=C(c2nc3ccccc3c(=O)[nH]2)C1=N	0.56	-0.64	-112	0.58	3	8
COc1cccc(Oc2cn[nH]c2-c2ccc(O)cc2O)c1	-0.18	-1.2	-15	.	-4	75*
COc1cccc(-c2ccc(C#N)c(OC(=O)c3c(Cl)cccc3Cl)n2)c1	0.54	0.82	20	.	62*	14
CCc1c(C)nc2cc(-c3ccc(OC)c(OC)c3)nn2c1NCC1CC1	.	-0.29	.	-2.8	27	101*
Cn1c(=O)c2c(O)c(C=Nc3ccc(F)cc3)c(=O)n(C)c2n(C)c1=O	0.68	0.093	.	.	.	.
CCOc1cccc(OCCCCN2CCOCC2)c1	0.9	.	-43	0.58	.	93*
CCC(=C(c1ccc(OC)cc1)c1ccc(OC)cc1)c1cn(CC(O)CN(CCO)CCO)c2ccccc12 (centres undefined)	0.18	0.29	.	-0.36	98*	69*
CC1(C)CC(=S)Nc2ccccc2S1	0.36	4.7*	-19	-0.054	11	-8
N#CC1(c2ccccc2)CCC(=O)N1c1ccccc1 (centres undefined)	-0.18	-0.23	.	.	.	.
O=C(/C=C/c1ccccc1)c1ccc(NC2=NCCCS2)cc1	0.09	-0.007	0	0.71	57	100*
CCOc1ccc2nc(NC3=NC(c4ccc(OC)cc4)CC(=O)N3)nc(C)c2c1 (centres undefined)	2.2	0.034	.	.	14	15
CN(CCN(C)C(C)(C)C)C(=O)C(c1ccccc1)c1ccccc1	0.93	-0.76	.	.	.	.
COCCCNCCCCOc1ccc(Br)cc1C	-0.41	-0.56	-54	-2.2	32	99*
OC(CNCC1CCCO1)Cn1c2ccc(Cl)cc2c2cc(Cl)ccc21 (centres undefined)	0.03	0.013	-89	.	7	100*
O=C(Nc1nc(-c2cc(Cl)sc2Cl)cs1)c1cccs1	0.88	2.1	-15	.	74*	23
COc1ccc(/C=N/NC(=O)c2c(C)nc3ccc(Br)cn23)cc1OC	0.09	-1.4	.	0.44	.	.
Cc1cc(Nc2ccccc2)nc(NCc2ccccc2)n1	-5	0.18	.	.	64	100*
CCOc1cc2[nH]c(=S)n(CCOC)c(=O)c2cc1OCC	0.33	0.014	-22	-0.022	1	17
CN(C)c1cccc(C(=O)NCc2ccc(Cl)cc2)c1	-1.5	-0.42	.	-0.83	0	27
Cc1cc(C)n2ncc(C(=O)NCc3ccccc3)c2n1	0.62	.	0	-0.14	19	55*
Fc1ccccc1CNCCC(Cc1ccccc1)c1ccc2c(c1)OCO2 (centres undefined)	-0.81	0.21	-62	-2.1	37	66*
COc1ccc(OC)c(-n2c(SCC(N)=O)nnc2-c2c[nH]c3ccccc23)c1	-0.55	.	.	.	-14	-4
SMILES	Ins promoter up	KCC2 mod	INS promoter inh	ROMK mod	WT yeast gro inh	Lmaj promast
O=C(O)CNC(=S)N(Cc1ccccc1)Cc1cccnc1	0.31	0.72	.	1.3	-2	0
CCOC(=O)C1(Cc2ccccc2)CCN(Cc2cccc3nccnc23)CC1	.	-0.68	.	-1.5	2	44
CCCCNS(=O)(=O)c1ccc(NC(=O)C2c3ccccc3Oc3ccccc32)cc1	-0.3	-0.26	.	.	-6	-2
CC(=O)c1sc(N/N=C2\CC3CC2C(C)C3(C)C)nc1C (centres undefined)	-2.1	-0.024	.	-0.78	29	91*
C/C(=N\NC(=S)NC1CCCCC1)c1ccc(OC(F)F)cc1OC(F)F	-0.61	0.26	.	0.12	66*	-3
CC1CCN(C(=O)c2ccc3c(Cl)c4c(nc3c2)CCCC4)CC1	-0.08	-1.4	.	0.21	51	16
COc1ccccc1NC(=O)COc1ccc(Br)cc1CNCCCN1CCOCC1	-0.69	-0.55	-14	-0.61	0	77*
O=C(NC1CC1)c1ccc(F)cc1Cl	-0.1	.	13	-0.23	1	-4
